Assay results published in PubChem BioAssay (Tox21).
Results filed as inconclusive are left out. A number with no mark means an inactive call. The source made the active and inactive calls. Calls come from the whole dose curve; as a rule, active = well fitted cell-killing curve with a large enough effect in the repeat runs; inconclusive = weak or mixed curves, or effect the other way; inactive = flat fitted curve, though single readings scatter.

assay: cAMP Responsive Elements (CRE) small molecule agonists, cell-based qHTS assay: qHTS cell viability counter screen (AID 2060914); details: CRE-bla HEK293T viability, CellTiter-Glo luminescence, 5 h; series mostly up to 92.4 µM; activity change, negative = cytotoxicity: at the top concentration; note: nearly all actives have a fitted effect of over 50% in size
Text: National Center for Advancing Translational Sciences [NCATS]
Division of Preclinical Innovation [DPI]
U.S. Environmental Protection Agency [EPA]
National Institutes of Environmental Health Sciences [NIEHS]
National Toxicology Program [NTP]
U.S. Food and Drug Administration [FDA]
CREB (cyclic-AMP Responsive Element Binding Protein) is a cellular transcription factor. It binds to certain DNA sequences called cAMP Responsive Elements (CRE) and regulates the transcription of the genes. […] This cell line can be used to find agonists/antagonists of the cyclic AMP signaling pathway. The activation of the report gene under culture conditions can be detected by fluorescence intensity. This cell line has been used to screen the Tox21 10K compound library to identify agonists that induce oxidative stress. The cytotoxicity of the Tox21 compound library against the CRE-bla cell line was tested in parallel by measuring the cell viability using CellTiter-Glo assay (Promega, Madison, WI) in the same wells.
Tox21 Assay Protocol Summary:
CRE-bla Hek 293T cells were suspended in assay medium (DMEM containing 10% dialyzed FBS, 0.1 mM NEAA, 1 mM sodium pyruvate and 25 mM HEPES) and dispensed at 2,000 cells/5 uL /well into 1536-well black wall/clear bottom plates using a Multidrop Combi (ThermoFisher Scientific, Waltham, MA) dispenser. After the assay plates were incubated at 37 C/5% CO2 for 18 hrs, 23 nL of compounds dissolved in DMSO, positive controls or DMSO only was transferred to the assay plate by a pintool workstation (Kalypsys, San Diego, CA). After the plates were incubated at 37 C/5% CO2 for 3 hrs, 1 uL of LiveBLAzer B/G FRET substrate (Invitrogen, Carlsbad, CA) was added to each well using Bioraptr Flying Reagent Dispenser (FRD, Aurora Discovery, San Diego, CA). The plates were incubated at room temperature for 2 h, then fluorescence intensities were measured using an Envision plate reader (PerkinElmer, Shelton, CT) at Excitation 405nm, Emission 460nm and 530nm. The % activity was determined from the ratio of 460nm/530nm. For cell viability readout that measures cytotoxicity, 4 uL /well of CellTiter-Glo reagent was added into the assay plates using Bioraptr FRD. After 30 min incubation at room temperature, the luminescence intensity in the assay plates was measured using a ViewLux (PerkinElmer, Shelton, CT) plate reader.
% is set by controls: 0 for no effect and ±100 for the full control effect.

With `CCCCOC(=O)c1ccccc1N` as the molecule, how does the “activity change, negative = cytotoxicity” value read?
The value was -20.4%.

Which “activity change, negative = cytotoxicity” value does the source give for `N#CCc1ccccc1` here?
The value was 1.21%.

With `O=[N+]([O-])c1cc(Cl)ccc1Cl` as the molecule, how does the “activity change, negative = cytotoxicity” value read?
Its value is 5.43%.

For `N#Cc1cc(Br)c(O)c(Br)c1`, which “activity change, negative = cytotoxicity” value is on record?
The value was -9.16%.

Which “activity change, negative = cytotoxicity” value does the source give for `N#CC(C#N)=Cc1ccc(O)c(O)c1` here?
The value was -1.7% [at 42.5 µM].

For `CN1COCN(Cc2cnc(Cl)s2)/C1=N\[N+](=O)[O-]`, which “activity change, negative = cytotoxicity” value is on record?
Its value is -5.64%.

For `C#CCOC(C(=O)OCCN(C)C)(c1ccccc1)c1ccccc1`, which “activity change, negative = cytotoxicity” value is on record?
Its value is 10.2% [at 42.5 µM].

Which “activity change, negative = cytotoxicity” value does the source give for `C=Cc1cccc(CCl)c1` here?
Its value is 4.91% [at 240 µM].

With `Clc1ccccc1-c1ccccc1Cl` as the molecule, how does the “activity change, negative = cytotoxicity” value read?
Its value is 6.94%.

Which Potency does the source give for `CN(C)C(=O)Nc1cccc(C(F)(F)F)c1` here?
Its Potency is “inactive”.

For `CC(=[OH+])/C=C(/C)[O-].CC(=[OH+])/C=C(\C)[O-].CC(=[OH+])/C=C(\C)[O-].[Fe]`, which “activity change, negative = cytotoxicity” value is on record?
The value was 6.78%.

For `CC(=O)C1CCOC1=O` (stereo not given), which Potency is on record?
Its Potency is “inactive”.

Which “activity change, negative = cytotoxicity” value does the source give for `NC(=O)CS(=O)C(c1ccccc1)c1ccccc1` (stereo not given) here?
Its value is -6.92% [at 42.5 µM].

For `Nc1ccccc1C(=O)O`, which Potency is on record?
The Potency was “inactive”.

With `CCOC(=O)NC(=S)Nc1ccccc1NC(=S)NC(=O)OCC` as the molecule, how does the “activity change, negative = cytotoxicity” value read?
Its value is 20%.

For `COC(=O)NS(=O)(=O)c1ccc(N)cc1`, which Potency is on record?
Its Potency is “inactive”.

For `Nc1cc(Cl)ccc1Cl`, which “activity change, negative = cytotoxicity” value is on record?
The value was -0.903%.

With `C[C@]12CC[C@H]3[C@@H](CCC4=CC(=O)CC[C@@H]43)[C@@H]1CC[C@@H]2OC(=O)CCc1ccccc1` as the molecule, how does the “activity change, negative = cytotoxicity” value read?
Its value is 9.56% [at 42.5 µM].

Which Potency does the source give for `Cc1cc(Cl)ccc1OC(C)C(=O)O` (stereo not given) here?
The Potency was “inactive”.

Which “activity change, negative = cytotoxicity” value does the source give for `O=C(C(Cl)(Cl)Cl)C(Cl)(Cl)Cl` here?
Its value is 0.302%.

For `CO[C@@H]1[C@H](OC(=O)NC(=O)CCl)CC[C@]2(CO2)[C@H]1[C@@]1(C)O[C@@H]1CC=C(C)C`, which activity change, negative = cytotoxicity is on record?
Its activity change, negative = cytotoxicity is 13.5% [at 18.9 µM].

Which “activity change, negative = cytotoxicity” value does the source give for `CCCOC(=O)Cc1ccc(OCC(=O)N(CC)CC)c(OC)c1` here?
Its value is -3% [at 42.5 µM].

With `N#CC(Br)Br` as the molecule, how does the “activity change, negative = cytotoxicity” value read?
The value was -4.51%.

Which “activity change, negative = cytotoxicity” value does the source give for `COc1cc(CC(C)N)c(OC)cc1Br` (stereo not given) here?
The value was -0.792%.

For `Brc1ccc(Oc2ccccc2)cc1`, which Potency is on record?
The Potency was “inactive”.

Which “activity change, negative = cytotoxicity” value does the source give for `Cc1c(Cl)c(=O)oc2cc(OP(=O)(OCCCl)OCCCl)ccc12` here?
Its value is -2.83% [at 42.5 µM].

With `CCC1(c2ccccc2)C(=O)NC(=O)NC1=O` as the molecule, how does the “activity change, negative = cytotoxicity” value read?
Its value is 2.93%.

With `CNC(=O)Oc1cccc(N=CN(C)C)c1` as the molecule, how does the “activity change, negative = cytotoxicity” value read?
Its value is 1.13%.

Which “activity change, negative = cytotoxicity” value does the source give for `O=C(N/N=C/c1ccc([N+](=O)[O-])o1)c1cc([N+](=O)[O-])cc([N+](=O)[O-])c1O` here?
The value was -1.14% [at 42.5 µM].

With `Nc1ccc(N=Nc2ccc(-c3ccc(N=Nc4c(S(=O)(=O)O)cc5cc(S(=O)(=O)O)c(N=Nc6ccccc6)c(O)c5c4N)cc3)cc2)c(N)c1` as the molecule, how does the “activity change, negative = cytotoxicity” value read?
The value was 8.96% [at 42.5 µM].

For `Cc1nc(N(C)C)nc(OC(=O)N(C)C)c1C`, which “activity change, negative = cytotoxicity” value is on record?
The value was 1.8%.

Which Potency does the source give for `Cc1cc(Cl)ccc1N` here?
The Potency was “inactive”.

For `N#Cc1ccc(Cl)cc1`, which “activity change, negative = cytotoxicity” value is on record?
Its value is -0.671%.

With `N#CC(c1ccccc1)c1ccccc1` as the molecule, how does the Potency read?
The Potency was “inactive”.

With `Cc1ccc(N)cc1Cl` as the molecule, how does the Potency read?
The Potency was “inactive”.

For `O=C(O)C(Br)CBr` (stereo not given), which “activity change, negative = cytotoxicity” value is on record?
The value was -0.459%.

Which Potency does the source give for `Nc1ncc([N+](=O)[O-])s1` here?
Its Potency is “inactive”.

Which “activity change, negative = cytotoxicity” value does the source give for `COc1cccc(C=O)c1` here?
The value was 0.656%.

With `Oc1c(Cl)cccc1Cl` as the molecule, how does the “activity change, negative = cytotoxicity” value read?
Its value is 6.24%.

Which “activity change, negative = cytotoxicity” value does the source give for `COC[C@@H](NC(C)=O)C(=O)NCc1ccccc1` here?
Its value is -25.1% [at 42.5 µM].
